Screening results as filed in PubChem BioAssay.
Only some compounds are listed: those with a hit (about 7.5% of all), similar ones and a draw of the others.
ELG1 genotoxic: inducers of genotoxicity in HEK293T ELG1-luciferase cells; AID 504466; actives 1.3% (n = 330,000); HEK293T ELG1-luciferase reporter, luminescence, 16 h; Potency, µM (highest dose often 46 µM), usual class: activators; note: nearly all actives have a fitted effect of over 60% in size
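Genotoxicity was scored as increased ELG1-luciferase reporter signal, measured by ONE-Glo luminescence (30 min, room temperature). Compound or vehicle exposure of the HEK293T reporter cells lasted 16 hr at 37°C.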
FLuc modulator: counter-screen for miR-21 project: firefly luciferase inhibitors or activators; P08659; purified FLuc, Km substrates, luminescence inhibition; Potency, µM (doses to about 57.5 µM), usual class: inhibitors; actives 6.9% (n = 360,000); AID 588342; note: nearly all actives have a fitted effect of over 55% in size
Target sequence (P08659 whole entry, looked up): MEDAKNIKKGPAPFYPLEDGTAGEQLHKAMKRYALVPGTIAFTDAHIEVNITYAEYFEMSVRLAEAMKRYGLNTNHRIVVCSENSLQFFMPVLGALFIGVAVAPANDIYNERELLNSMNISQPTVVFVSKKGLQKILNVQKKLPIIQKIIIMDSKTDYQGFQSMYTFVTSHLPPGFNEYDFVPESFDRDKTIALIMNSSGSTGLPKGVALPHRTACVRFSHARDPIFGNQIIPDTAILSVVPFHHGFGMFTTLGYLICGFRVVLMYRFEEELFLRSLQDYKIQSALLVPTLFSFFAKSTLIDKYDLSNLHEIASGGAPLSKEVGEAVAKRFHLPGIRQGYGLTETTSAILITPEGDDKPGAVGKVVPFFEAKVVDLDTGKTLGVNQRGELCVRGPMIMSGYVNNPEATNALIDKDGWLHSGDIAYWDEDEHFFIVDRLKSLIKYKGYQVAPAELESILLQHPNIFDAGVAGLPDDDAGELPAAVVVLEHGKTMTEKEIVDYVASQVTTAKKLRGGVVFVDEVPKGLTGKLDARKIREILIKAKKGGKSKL
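Purified P. pyralis luciferase, 10 nM final, with Km-level 10 uM D-luciferin and 10 uM ATP in 50 mM Tris acetate pH 7.5, 10 mM Mg acetate, 0.01% Tween-20, 0.05% BSA; 6-point qHTS titration about 60 µM downward; luminescence read.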
KinaseGlo FLuc: Kinase-Glo luciferase inhibition (counter-screen); Q27757; Kinase-Glo luciferase, ATP luminescence, 8 min; Potency, µM (highest dose often 38.3 µM), actives largely listed as inhibitors; actives 0.28% (n = 200,000); AID 1379; note: nearly all actives have a fitted effect of over 60% in size
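Kinase-Glo luciferase light output from ATP and luciferin was measured with 10 uM ATP, within the enzyme's linear range. Buffer: 50 mM imidazole pH 7.2, 50 mM KCl, 7 mM MgCl2, 0.01% Tween 20, 0.05% BSA; luminescence read after 8 min at ambient temperature.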
SMN2 splice enh: enhancers of SMN2 splice variant expression | actives 2.8% (n = 210,000) | Potency, µM (series often up to 46.1 µM), hits mostly activators | HEK293 SMN2-luciferase splicing reporter, luminescence, 30-36 h; note: nearly all actives have a fitted effect of over 55% in size
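HEK293 cells carry an SMN2 minigene-luciferase reporter in which exon 7 inclusion puts luciferase in frame. Cells were seeded at 2000 cells/well, attached for 10-12 hours, then exposed to compounds for 30-36 hours at 37C before ONE-Glo luminescence.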
Rab9 promoter act: Rab9 promoter activation; Huh7 Rab9 promoter-luciferase reporter, luminescence, 24 h; Potency, µM (titrated, usually from 9.22 µM), usual class: activators; actives 2.8% (n = 320,000); note: nearly all actives have a fitted effect of over 60% in size
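Huh7 cells stably carrying Rab9 promoter–luciferase reporter, plated 1500 cells/well, compound added after 2 h and incubated 24 h at 37 °C; luciferase luminescence then read after 10 min with detection reagent.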
NPC1 promoter act: activates the NPC1 promoter | Huh7 NPC1 promoter luciferase reporter, 24 h | Potency, µM (series often up to 9.22 µM), actives largely listed as activators | actives 2.4% (n = 320,000) | AID 485313; note: nearly all actives have a fitted effect of over 60% in size
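Stably transfected Huh7 (NPC1 promoter→luciferase), 1500 cells/well in Opti-MEM + 10% FBS, 2 h settle, then compound 24 h at 37 °C. Luminescence after 10 min with Amplite reagent.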
Of the large screens only hits and unclear results are named; the others gave an inactive call. Calls come from the whole dose curve; as a rule, active = well fitted curve in the direction sought with a large enough effect; inconclusive = small, poorly fitted or top-dose-only effect, or another doubt; inactive = no such curve, though single readings can be large; an effect the other way counts as inactive or inconclusive.

N#Cc1ccccc1Cn1c(=O)n(CCCCC(=O)NCc2ccc3c(c2)OCO3)c(=O)c2ccccc21	none (no result: ELG1 genotoxic, KinaseGlo FLuc, Rab9 promoter act, NPC1 promoter act)
Cc1cc(C)cc(NCCC#N)c1	none
CCOC(=O)c1c(C)[nH]c(N=Nc2ccc(C)cc2C)c1C	ELG1 genotoxic inconclusive, FLuc modulator 15.1µM, Rab9 promoter act 0.251µM, NPC1 promoter act inconclusive
CCOc1ccc(CN2CCC(C(=O)Nc3cccc(-c4ccn[nH]4)c3)CC2)cc1Cl	FLuc modulator inconclusive (no result: KinaseGlo FLuc, SMN2 splice enh)
CCCCN=C1NN=C(c2ccc(C)c(C)c2)CS1	FLuc modulator 23.9µM, SMN2 splice enh 14.1µM, Rab9 promoter act 1.58µM, NPC1 promoter act 2.82µM
COc1ccc(-c2noc(CSCC(=O)Nc3ccc(C)cc3Br)n2)cc1OC	none (no result: ELG1 genotoxic, KinaseGlo FLuc, SMN2 splice enh, Rab9 promoter act, NPC1 promoter act)
COc1ccccc1C(=O)Nc1ccc(OCC(=O)N2CC(C)CC(C)C2)cc1 (stereo not given)	FLuc modulator 11µM (no result: KinaseGlo FLuc, SMN2 splice enh)
O=C(NCCS(=O)(=O)N1CCN(c2ccccc2F)CC1)C(c1ccccc1)c1ccccc1	none (no result: ELG1 genotoxic, KinaseGlo FLuc, SMN2 splice enh, Rab9 promoter act, NPC1 promoter act)
CC(C)c1c(C(=O)N/N=C/c2ccc(C(F)(F)F)cc2)nnn1-c1nonc1N	FLuc modulator 17µM (no result: KinaseGlo FLuc, SMN2 splice enh)
COC(=O)COc1ccc(C)cc1-n1nc2ccccc2n1	none (no result: SMN2 splice enh)
COc1ccccc1C(=O)Nc1ccc2c(c1)CN(C(=O)CSC)CC2	FLuc modulator 24µM (no result: KinaseGlo FLuc, SMN2 splice enh)
Cc1nc(-c2ccccc2)cs1	none
Cn1c(=O)n(C)c2cc(NC(=O)c3ccc(F)cc3)ccc21	ELG1 genotoxic inconclusive, FLuc modulator inconclusive (no result: KinaseGlo FLuc, SMN2 splice enh)
COc1ccc(-c2nnc(CSc3ncnc4sc5c(c34)CCC5)o2)cc1OC	ELG1 genotoxic 23.1µM
Cc1cc(Cl)ccc1OCC(=O)NNC(=O)c1cnccn1	FLuc modulator 17µM
Cc1ccc(C(=O)c2oc3ccccc3c2NC(=O)c2cc(-c3ccc(Cl)cc3)on2)cc1	none (no result: ELG1 genotoxic, KinaseGlo FLuc, SMN2 splice enh, Rab9 promoter act, NPC1 promoter act)
COc1cc(-c2csc(N3CCOCC3)n2)cc(OC)c1OC	none
Cc1ccc(OCC(=O)NNC(=O)c2ccco2)c(C)c1	FLuc modulator 12µM (no result: KinaseGlo FLuc, SMN2 splice enh)
COC(=O)c1cc2sc(Cl)cc2n1CC(=O)Nc1cc(C)cc(C)c1	none (no result: ELG1 genotoxic, KinaseGlo FLuc, Rab9 promoter act, NPC1 promoter act)
CCN(CC)c1ccc(/C=C(/C#N)c2nc3ccccc3[nH]2)c(OC(C)C)c1	FLuc modulator 2.7µM, Rab9 promoter act inconclusive
N#C/C(C(=O)N1CCCCC1)=C1\Nc2ccccc2S1	ELG1 genotoxic inconclusive, FLuc modulator 11µM, SMN2 splice enh 18µM, Rab9 promoter act 2.8µM, NPC1 promoter act inconclusive
CC(C)(C)C1CCc2[nH]c3ccccc3c(=O)c2C1 (stereo not given)	ELG1 genotoxic inconclusive, FLuc modulator 6µM, KinaseGlo FLuc inconclusive
CCc1cc(=O)oc2cc(OC(=O)c3ccco3)ccc12	none (no result: KinaseGlo FLuc, SMN2 splice enh)
O=C(N1CCOCC1)N1CCN(S(=O)(=O)N2CCOCC2)CC1	SMN2 splice enh inconclusive
CCc1ccc(C(=O)CSc2nnc(C3CC3)n2C2CC2)cc1	none (no result: FLuc modulator, KinaseGlo FLuc, SMN2 splice enh)
COc1ccc(/C=C/C(=O)Oc2cccc(/C=N/NC(=O)COc3c(C)cccc3C)c2)cc1	ELG1 genotoxic inconclusive, SMN2 splice enh inconclusive, Rab9 promoter act 2.82µM, NPC1 promoter act 1.58µM
O=S(=O)(NNc1ncc(C(F)(F)F)cc1Cl)c1ccccc1	FLuc modulator inconclusive (no result: KinaseGlo FLuc, SMN2 splice enh)
Nc1ccc(C(=O)OCCc2ccccc2)cc1	ELG1 genotoxic inconclusive, FLuc modulator 0.6µM, Rab9 promoter act 3.2µM, NPC1 promoter act 3.5µM (no result: KinaseGlo FLuc, SMN2 splice enh)
COc1ccc(NC(=O)/C(Cl)=C(/Cl)S(=O)Cc2ccccc2Cl)cn1 (stereo not given)	FLuc modulator inconclusive
O=C(Nc1ccc2c(c1)CCCN2C(=O)c1ccccc1)c1ccccc1Br	FLuc modulator inconclusive (no result: KinaseGlo FLuc, SMN2 splice enh)
COc1cccc(N2CCN(c3nc(C)cc(=O)[nH]3)CC2)c1	none (no result: KinaseGlo FLuc, SMN2 splice enh)
Cc1cc(C)c(S(=O)(=O)NCC2CCC(C(=O)NCCc3ccccc3)CC2)c(C)c1 (stereo not given)	none (no result: ELG1 genotoxic, KinaseGlo FLuc, SMN2 splice enh, Rab9 promoter act, NPC1 promoter act)
Oc1ccc(/C=N/Nc2nn3cnnc3c3ccccc23)cc1	FLuc modulator 9.5µM, NPC1 promoter act inconclusive (no result: KinaseGlo FLuc, SMN2 splice enh)
COc1cccc(/C=C/C(=O)c2ccc3c(c2)OCO3)c1OC	ELG1 genotoxic inconclusive, FLuc modulator 0.95µM (no result: KinaseGlo FLuc, SMN2 splice enh)
